Reference: PubChem BioAssay (NCI)
Values joined by “and” are separate entries in the source; they are usually repeats but may differ in a detail not shown here. Equal entries are not always repeated. The panel holds about 83,000 compounds, 20% with a hit somewhere; the sample as a whole holds those more often.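 Values shown are percent growth following 48 h exposure of cells in 96-well plates to a single concentration of compound; below 10 was considered active.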 Values without a mark were called inactive. Active and inactive are the calls of the source.

Assays:
Assay in all cases: NCI-60 one-dose screen, 48 h (100 = growth as untreated, 0 = no growth, -100 = all killed)
Details in all cases: 10 µM unless noted
[1] = system: SF-295 CNS
[2] = system: RXF 393 renal
[3] = system: U251 CNS
[4] = system: SK-MEL-5 melanoma
[5] = system: UACC-62 melanoma
[6] = system: DU-145 prostate
[7] = system: MALME-3M melanoma
[8] = system: MDA-MB-231 breast
[9] = system: SF-268 CNS
[10] = system: SF-539 CNS
[11] = system: UACC-257 melanoma
[12] = system: M14 melanoma
[13] = system: HCT-15 colon
[14] = system: HT29 colon
[15] = system: SNB-75 CNS
[16] = system: SNB-19 CNS
[17] = system: PC-3 prostate
[18] = system: LOX IMVI melanoma
[19] = system: SK-MEL-28 melanoma

SMILES: N#C[S-].[Au+].c1ccc(CN2[CH-]N(Cc3ccccc3)C(c3ccccc3)=C2c2ccccc2)cc1
- growth [1]: -14.8% (active)

SMILES: Cc1cc[n+](CCc2ccccc2)cc1
- growth [2]: 108%
- growth [3]: 97.2%
- growth [4]: 92.7%

SMILES: Cc1sccc1C(=S)Nc1ccc(Cl)c(/C=N/OC(C)(C)C)c1
- growth [5]: -86.5% [100 µM] (active) and -92.3% [100 µM] (active)

SMILES: FCOC(C(F)(F)F)C(F)(F)F
- growth [6]: 113%
- growth [7]: 92.2%
- growth [8]: 120%
- growth [2]: 115%
- growth [9]: 115%
- growth [1]: 106%
- growth [10]: 98.8%
- growth [11]: 90.4%
- growth [12]: 99.9%
- growth [13]: 103%
- growth [14]: 107%
- growth [15]: 109%
- growth [16]: 108%
- growth [3]: 94.1%
- growth [17]: 106%
- growth [4]: 103%
- growth [5]: 104%
- growth [18]: 101%
- growth [19]: 126%

SMILES: C=CCCCCCCCCC(=O)[O-].C=CCCCCCCCCC(=O)[O-].[Zn+2]
- growth [8]: 106%
- growth [16]: 100%

SMILES: CN1CCn2c(c(Sc3ccc(C(=O)NO)cc3)c3ccccc32)C1=O
- growth [6]: 36.3%
- growth [7]: 63.6%
- growth [8]: -15.2% (active)
- growth [2]: -14.4% (active)
- growth [9]: -34.9% (active)
- growth [1]: -1.68% (active)
- growth [10]: -90.8% (active)
- growth [11]: -9.93% (active)
- growth [12]: -37.7% (active)
- growth [13]: 14.6%
- growth [14]: 44.3%
- growth [15]: -17.2% (active)
- growth [16]: -26.4% (active)
- growth [3]: -60.5% (active)
- growth [17]: -35.2% (active)
- growth [5]: -61.4% (active)
- growth [18]: -44.2% (active)
- growth [19]: -33.4% (active)

SMILES: Cc1ccc(N(CSc2ccc(Cl)cc2)CSc2ccc(Cl)cc2)cc1
- growth [6]: 44.8%
- growth [7]: 69.1%
- growth [8]: 18.4%
- growth [2]: 91.4%
- growth [9]: 25%
- growth [1]: 11.3%
- growth [10]: 16.1%
- growth [11]: 88.9%
- growth [12]: 57.8%
- growth [13]: 67.2%
- growth [14]: 74.7%
- growth [16]: 78.6%
- growth [3]: 47.8%
- growth [17]: 10.8%
- growth [4]: 65.5%
- growth [5]: 60%
- growth [18]: -10.1% (active)
- growth [19]: 102%

SMILES: Clc1ccc(C2=Nc3cccc4cccc(c34)N2)cc1Cl
- growth [6]: 110%
- growth [7]: 102%
- growth [8]: 97.4%
- growth [2]: -5.75% (active)
- growth [1]: 112%
- growth [10]: 108%
- growth [11]: 93.6%
- growth [12]: 103%
- growth [13]: 70.2%
- growth [14]: 101%
- growth [15]: 77.5%
- growth [16]: 70.3%
- growth [17]: 65.8%
- growth [4]: 91.6%
- growth [5]: 109%
- growth [18]: 84%
- growth [19]: 104%

SMILES: CSc1nnc(-c2sc3nnc(-c4ccccc4)c(-c4ccccc4)c3c2O)o1
- growth [6]: 84.7%
- growth [8]: 90.4%
- growth [2]: 82.6%
- growth [9]: 80.6%
- growth [1]: 40.8%
- growth [10]: 84.6%
- growth [11]: 91.6%
- growth [12]: 73%
- growth [13]: 54.6%
- growth [14]: 107%
- growth [16]: 66.4%
- growth [3]: 62.9%
- growth [4]: 83.5%
- growth [5]: 58.9%
- growth [19]: 85.5%

SMILES: Cc1cc(O)cc2c1[C@H]1CC[C@]3(C)[C@@H](O)CC[C@H]3[C@@H]1C=C2
- growth [6]: 113%
- growth [8]: 80.9%
- growth [9]: 92.2%
- growth [10]: 98.4%
- growth [11]: 85.2%
- growth [12]: 77.5%
- growth [13]: 78.7%
- growth [14]: 93.5%
- growth [15]: 76.2%
- growth [16]: 94.7%
- growth [3]: 92.5%
- growth [17]: 86.3%
- growth [4]: 83.8%
- growth [18]: 81.3%
- growth [19]: 99.8%

SMILES: CC#CC#C/C=C1\C=CC2(OC=CC2OC(C)=O)O1 (stereo unspecified)
- growth [5]: -87% [100 µM] (active) and -100% [100 µM] (active)

SMILES: CON=C1C[C@]2(C[C@@H]3C[C@@H](C/C=C(\C)C[C@@H](C)/C=C/C=C4\CO[C@@H]5[C@H](O)C(C)=C[C@@H](C(=O)O3)[C@]45O)O2)O[C@H](/C(C)=C/C(C)C)[C@H]1C
- growth [6]: 39.6%
- growth [7]: 65.9%
- growth [8]: 54%
- growth [2]: 47.2%
- growth [9]: 58.3%
- growth [1]: 33%
- growth [10]: 85.1%
- growth [11]: 81.3%
- growth [12]: 57.4%
- growth [13]: 48.4%
- growth [14]: 32.4%
- growth [15]: 140%
- growth [16]: 63.3%
- growth [3]: 39.5%
- growth [17]: 13.5%
- growth [5]: 70.6%
- growth [18]: 55.3%
- growth [19]: 85.8%

SMILES: Cc1cc(C)c(S(=O)O)c(C)c1
- growth [6]: 120%
- growth [7]: 122%
- growth [8]: 102%
- growth [2]: 101%
- growth [9]: 114%
- growth [1]: 93.4%
- growth [10]: 104%
- growth [11]: 121%
- growth [12]: 116%
- growth [13]: 111%
- growth [14]: 100%
- growth [15]: 86.6%
- growth [16]: 102%
- growth [3]: 105%
- growth [17]: 94.6%
- growth [5]: 102%
- growth [18]: 93.9%
- growth [19]: 113%

SMILES: O=C1c2cc(S(=O)(=O)O)ccc2C(=O)c2c1cccc2[N+](=O)[O-]
- growth [7]: 111%
- growth [8]: 112%
- growth [2]: 128%
- growth [9]: 108%
- growth [1]: 100%
- growth [10]: 104%
- growth [11]: 93%
- growth [12]: 95.2%
- growth [13]: 110%
- growth [14]: 104%
- growth [15]: 110%
- growth [16]: 106%
- growth [3]: 99.2%
- growth [17]: 96.3%
- growth [4]: 114%
- growth [5]: 110%
- growth [18]: 103%
- growth [19]: 121%

SMILES: CC1=C(C/C=C(\C)CCC[C@H](C)CCC[C@H](C)CCCC(C)C)C(=O)c2ccccc2C1=O
- growth [6]: 120%
- growth [7]: 102%
- growth [8]: 106%
- growth [2]: 119%
- growth [9]: 108%
- growth [1]: 101%
- growth [10]: 96.4%
- growth [11]: 98.2%
- growth [12]: 104%
- growth [13]: 104%
- growth [14]: 105%
- growth [15]: 95.1%
- growth [16]: 101%
- growth [3]: 98.5%
- growth [17]: 98.2%
- growth [4]: 112%
- growth [5]: 105%
- growth [18]: 96.4%
- growth [19]: 128%

SMILES: O=S(=O)(OCCO)c1ccccc1
- growth [6]: 112%
- growth [7]: 105%
- growth [8]: 97.2%
- growth [2]: 98.1%
- growth [9]: 102%
- growth [1]: 93.1%
- growth [10]: 106%
- growth [11]: 103%
- growth [12]: 109%
- growth [13]: 103%
- growth [14]: 98.9%
- growth [15]: 75%
- growth [16]: 102%
- growth [3]: 106%
- growth [17]: 99.3%
- growth [4]: 94.4%
- growth [18]: 103%
- growth [19]: 110%
